The source made the active and inactive calls. How the source made its calls: active means hit-call score of the fitted dose curve at least 0.9, where 1 is the maximum; inactive means score below 0.9.
test: APR_HepG2_MitoMembPot_24hr: Apredica 24-hour HepG2 Assay for Mitochondrial Membrane Potential (AID 2282911); conditions: imaging, actives raise or lower the signal
Protocol: APR_HepG2_24hr is a cell-based, multiplexed-readout assay that uses HepG2, a human liver cell line, with measurements taken at 24 hours after chemical dosing in a 384-well plate.APR_HepG2_MitoMembPot_24hr is one of 10 assay component(s) measured or calculated from the APR_HepG2_24hr assay. It is designed to make measurements of dye binding, a form of membrane potential reporter, as detected with fluorescence intensity signals by HCS Fluorescent Imaging technology.Data from the assay component APR_HepG2_MitoMembPot_24hr was analyzed into 1 assay endpoint. This assay endpoint, APR_HepG2_MitoMembPot_24hr, was analyzed with bidirectional fitting relative to DMSO as the negative control and baseline of activity. Using a type of membrane potential reporter, gain or loss-of-signal activity can be used to understand changes in the signaling. Furthermore, this assay endpoint can be referred to as a primary readout, because this assay has produced multiple assay endpoints where this one serves a signaling function. To generalize the intended target to other relatable targets, this assay endpoint is annotated to the cell morphology intended target family, where the subfamily is organelle conformation.
Cells were treated with dimethyl sulfoxide (DMSO) as a solvent control at a final concentration of 0.5% v/v or with compounds in DMSO with a resulting final DMSO concentration of 0.5% v/v. Compound treatment was done at concentrations of 0.39, 0.78, 1.56, 3.12, 6.24, 12.5, 25, 50, 100, and 200 uM in duplicate on each plate. Cells were treated with compounds for 1, 24, or 72 hr. Carbonyl […] m-chloro-phenylhydrazone (CCCP) and taxol were used as positive controls for mitochondrial function and cytoskeletal stability, respectively; DMSO served as the negative control for this experiment. Cells were fixed by the direct addition of 50 uL formaldehyde in Hank's Balanced Salt Solution (HBSS) to a final concentration of 3.7%. After incubation in the fixation medium for 30 min at room temperature (293-298 K), cells were rinsed twice with HBSS and treated with cell permeabilization buffer (16 uL of 0.5% Triton X-100) for 10 min at room temperature (293-298 K) before labeling. For mitochondrial membrane potential and mitochondrial measurements, pre-fixed cells were incubated with 50 uL of MitoTracker Red CMXRos (Invitrogen) at a concentration of 250 nM for 30 min before fixation. In the remaining cases, post-fixed cells were labeled by incubation with a multiplexed mixture of primary antibodies in HBSS for 60 min at room temperature (293-298 K) to detect immunoreactivity of c-Jun (1:500), phospho-histone H3 (1:100), phospho-histone H2A.x (1:200), p53 (1:400), alpha-tubulin (1:200) and Hoechst 33342 (2 ug/mL). Cells were labeled for multiplexed imaging on two separate plates: a) Hoechst 33342, MitoTracker Red, phospho-histone H3, and alpha-tubulin, and b) Hoechst 33342, phospho-histone H2A.x, and c-Jun. A final rinse with HBSS (50 uL) was performed before analysis. The primary and secondary antibodies for the proteins were phospho-histone H3 (rabbit anti-phospho-histone H3 and FITC-donkey anti-rabbit IgG), phospho-histone H2A.x (mouse anti-phospho-histone H2A.x and FITC-donkey anti-mouse IgG), c-Jun (rabbit anti-phospho-c-Jun and Cy3-donkey anti-rabbit IgG), p53 (sheep anti-p53 and Cy5-donkey anti-sheep IgG), alpha-tubulin (mouse anti-alpha-tubulin and Cy5-donkey anti-mouse IgG). These antibodies are available as the CellCiphr HepG2 assay kit (Millipore).Digital images of each well were captured using a Cellomics ArrayScan VTI (Thermo Scientific Cellomics) (0.8 NA objective, 0.63x optical coupler, and XF-93 filter set) at 20x magnification. The images were acquired using the autofocus feature of the ArrayScan instrument, which entails the following steps. First, the camera focuses on channel 1 (Hoechst 33342), where nuclei are identified. Second, a Z offset of 1 um is used for capturing mitochondria (MitoTracker Red). […]

outcome, inactive:
CCCCCCCCCCCCCCC, CN(Cc1cnc2nc(N)nc(N)c2n1)c1ccc(C(=O)N[C@@H](CCC(=O)O)C(=O)O)cc1, OCC(CO)(CBr)CBr, CCCCCCCCCCCCOS(=O)(=O)O, N=C(N)c1ccc(OCCCCCOc2ccc(C(=N)N)cc2)cc1, O=C1NS(=O)(=O)c2ccccc21, CCCCc1oc2ccccc2c1C(=O)c1cc(I)c(OCCN(CC)CC)c(I)c1, CN(C)CCOC(c1ccccc1)c1ccccc1, CCCCC(CC)C(=O)O (stereo not given), CC(=O)Nc1ccc(O)cc1, O=C(c1ccccc1)c1ccccc1, CCCCC=O, O=C(CCCN1CCC(O)(c2ccc(Cl)cc2)CC1)c1ccc(F)cc1, CS(=O)(=O)c1ccc([C@@H](CC2CCCC2)C(=O)Nc2cnccn2)cc1Cl

AC50, active:
Cc1[nH]nc2c1N=C(c1ccccc1Cl)c1cc([N+](=O)[O-])ccc1N2 100 µM

Reference: PubChem BioAssay (EPA / NIEHS)
